# Hit rate of the full screen: of about 310,000 compounds, about 3,800 (1.2%) were called active.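 Rule for the calls: active = ratio B-score over 3 SD below the library mean, with starting fluorescence within 5 SD of its mean; inactive = the rest, inconclusive results apart.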 Many of the other results were omitted from the sample, so actives are more common in it than they were.
# Target: Potassium channel subfamily K member 9 (Homo sapiens) (UniProt Q9NPC2)
# Test: blockers of human TASK-3 (KCNK9) channel – HEK293 cells, thallium flux, primary screen (AID 488922);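 for B-score: negative B-score means less thallium flux so channel inhibition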
# Settings: HEK293 KCNK9, FluxOR thallium flux fluorescence, at 10 µM; hits give low values
# Sequence of Potassium channel subfamily K member 9 (Homo sapiens) (Q9NPC2 whole entry, looked up): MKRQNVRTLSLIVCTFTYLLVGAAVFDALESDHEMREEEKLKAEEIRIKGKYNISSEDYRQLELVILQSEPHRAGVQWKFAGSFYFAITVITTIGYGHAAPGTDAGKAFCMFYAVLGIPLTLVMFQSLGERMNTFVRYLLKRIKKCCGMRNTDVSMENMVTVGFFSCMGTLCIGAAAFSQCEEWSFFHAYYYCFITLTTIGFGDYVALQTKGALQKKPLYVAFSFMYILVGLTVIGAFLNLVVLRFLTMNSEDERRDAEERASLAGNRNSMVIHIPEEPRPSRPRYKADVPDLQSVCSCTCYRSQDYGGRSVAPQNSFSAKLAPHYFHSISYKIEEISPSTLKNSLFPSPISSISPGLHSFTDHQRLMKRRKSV
row,Structure (SMILES),B-score
1,N#Cc1nc(Cc2cccc3ccccc23)oc1NCc1ccc2c(c1)OCO2,-11.2 (active)
2,Cc1cccc(N(C)C(=O)CN2C(=O)COc3ccc(S(=O)(=O)N4CCCCCC4)cc32)c1,-8.26 (active)
3,CC1Cc2ccccc2N1S(=O)(=O)c1c(N)n(C)c(=O)n(C)c1=O (stereo unspecified),inactive
4,O=C1c2ccccc2C(=O)C1c1ccccc1F,inactive
5,COc1cccc(OC)c1C(=O)Nc1nnc(C(C)C)s1,inactive
6,O=C(Nc1ccc(Cl)cc1)C1c2cccc[n+]2CC(=O)N1Cc1ccc2c(c1)OCO2 (stereo unspecified),inactive
7,CCc1nc(SCC(=O)NNC(=O)c2ccc(C)cc2)c2ccccc2n1,inactive
8,O=C(Cc1ccc(F)cc1)N1CCN=C1SCc1cccc([N+](=O)[O-])c1,inactive
9,CCOC(=O)C1=C(C)Nc2sc(C(=O)c3ccc(Br)cc3)c(N)c2C1c1ccc(C(=O)OC)cc1 (stereo unspecified),-9.37 (active)
10,COc1ccc(CCn2nnnc2C(c2ccccc2)N2CCN(C)CC2)cc1OC (stereo unspecified),inactive
11,CC(CC(=O)O)CC(=O)NNC(=O)c1cccc(Br)c1 (stereo unspecified),inactive
12,O=C(CNC(=O)c1ccc(F)cc1)c1ccccc1,inactive
13,Cc1nonc1NC(=O)c1oc2ccccc2c1C,inactive
14,COc1ccccc1C(=O)Nn1cnnc1,inactive
15,CCOC(=O)N/N=C/c1cn(Cc2ccccc2Cl)c2ccccc12,-9.45 (active)
16,COc1ccccc1NC(=O)C1CCCN1S(=O)(=O)c1ccc(Cl)cc1 (stereo unspecified),inactive

row,Structure (SMILES),B-score
1,COc1ccc2c(CC(=O)N3CCc4cc(OC)c(OC)cc4C3)coc2c1,inactive
2,CCOn1c(SC(C)C)nc2ccccc2c1=O,inactive
3,Cc1cc(C)cc(Oc2c(C(F)(F)F)oc3cc(OCC(=O)O)ccc3c2=O)c1,inactive
4,COc1ccc(CN2CCC(c3nc4ccc(Cl)cc4[nH]3)CC2)cc1,inactive
5,CCOC(=O)CSc1nc2c(sc(=S)n2CCc2ccccc2)c(=O)n1Cc1ccco1,-8.91 (active)
6,COc1ccc(N2CCN(C(=O)CNC(=O)c3ccc(Br)o3)CC2)cc1,inactive
7,Cc1nc(N2CCN(c3ccccn3)CC2)c2c(C)c(C(=O)Nc3ccc(F)c(Cl)c3)sc2n1,-10.3 (active)
8,Cc1ccc(NS(=O)(=O)c2ccc(-c3ccc(=O)[nH]n3)o2)c(C)c1,inactive
9,COc1ccc(-c2csc3ncnc(N4CCN(S(=O)(=O)c5cccc(F)c5)CC4)c23)cc1,inactive
10,CC1CCCCC1NC(=O)COC(=O)Cc1ccc(Br)cc1 (stereo unspecified),inactive
11,O=c1oc2ccccc2cc1-c1csc(Nc2ccc(O)cc2)n1,inactive
12,c1n[nH]c(NCc2ccc3c(c2)OCO3)n1,inactive
13,C=C(Br)CN1CCN(CC(=C)Br)CC1,inactive
14,CSCC[C@H](NC(=O)CCCn1nnc2ccccc2c1=O)C(=O)O,inactive
15,CNS(=O)(=O)c1cccc(C(=O)NCC2CCCCC2)c1,inactive

# — PubChem BioAssay AID488922 (Johns Hopkins Ion Channel Center, 2010)
